According to ChEMBL document CHEMBL1961873, “Compounds: GSK PKIS; Assays: Nanosyn kinase panel” (2012):

Assays:
[1] = molecular target: T1, Muscle, skeletal receptor tyrosine-protein kinase (Homo sapiens) (UniProt O15146); conditions: at 1 µM;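 also: reported value is the mean percent inhibition of MuSK kinase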
T1 sequence (whole entry): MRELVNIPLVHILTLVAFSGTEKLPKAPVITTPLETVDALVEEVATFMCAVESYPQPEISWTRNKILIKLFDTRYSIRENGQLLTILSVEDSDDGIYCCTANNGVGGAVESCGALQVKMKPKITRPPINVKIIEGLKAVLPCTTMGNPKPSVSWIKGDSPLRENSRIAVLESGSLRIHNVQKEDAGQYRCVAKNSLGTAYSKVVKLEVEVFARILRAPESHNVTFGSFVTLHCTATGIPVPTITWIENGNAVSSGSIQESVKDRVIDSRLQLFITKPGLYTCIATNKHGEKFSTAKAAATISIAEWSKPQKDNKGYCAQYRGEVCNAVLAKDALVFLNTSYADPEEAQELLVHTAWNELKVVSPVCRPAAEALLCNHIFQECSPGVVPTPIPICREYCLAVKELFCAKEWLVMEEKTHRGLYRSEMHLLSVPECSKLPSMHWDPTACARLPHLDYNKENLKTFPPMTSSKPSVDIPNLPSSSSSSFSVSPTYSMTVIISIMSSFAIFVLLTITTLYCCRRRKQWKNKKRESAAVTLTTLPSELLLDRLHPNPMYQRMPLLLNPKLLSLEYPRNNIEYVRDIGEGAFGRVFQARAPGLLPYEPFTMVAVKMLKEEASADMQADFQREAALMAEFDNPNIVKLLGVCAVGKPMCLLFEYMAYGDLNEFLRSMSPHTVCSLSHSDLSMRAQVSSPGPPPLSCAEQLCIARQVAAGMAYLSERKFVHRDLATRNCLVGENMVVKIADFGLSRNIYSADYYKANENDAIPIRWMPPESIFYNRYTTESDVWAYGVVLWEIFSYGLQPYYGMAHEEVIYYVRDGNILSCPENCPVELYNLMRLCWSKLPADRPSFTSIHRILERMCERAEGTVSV

[2] = molecular target: Platelet-derived growth factor receptor alpha (Homo sapiens) (UniProt P16234); conditions: at 0.1 µM
Platelet-derived growth factor receptor alpha (Homo sapiens), sequence (P16234 whole entry): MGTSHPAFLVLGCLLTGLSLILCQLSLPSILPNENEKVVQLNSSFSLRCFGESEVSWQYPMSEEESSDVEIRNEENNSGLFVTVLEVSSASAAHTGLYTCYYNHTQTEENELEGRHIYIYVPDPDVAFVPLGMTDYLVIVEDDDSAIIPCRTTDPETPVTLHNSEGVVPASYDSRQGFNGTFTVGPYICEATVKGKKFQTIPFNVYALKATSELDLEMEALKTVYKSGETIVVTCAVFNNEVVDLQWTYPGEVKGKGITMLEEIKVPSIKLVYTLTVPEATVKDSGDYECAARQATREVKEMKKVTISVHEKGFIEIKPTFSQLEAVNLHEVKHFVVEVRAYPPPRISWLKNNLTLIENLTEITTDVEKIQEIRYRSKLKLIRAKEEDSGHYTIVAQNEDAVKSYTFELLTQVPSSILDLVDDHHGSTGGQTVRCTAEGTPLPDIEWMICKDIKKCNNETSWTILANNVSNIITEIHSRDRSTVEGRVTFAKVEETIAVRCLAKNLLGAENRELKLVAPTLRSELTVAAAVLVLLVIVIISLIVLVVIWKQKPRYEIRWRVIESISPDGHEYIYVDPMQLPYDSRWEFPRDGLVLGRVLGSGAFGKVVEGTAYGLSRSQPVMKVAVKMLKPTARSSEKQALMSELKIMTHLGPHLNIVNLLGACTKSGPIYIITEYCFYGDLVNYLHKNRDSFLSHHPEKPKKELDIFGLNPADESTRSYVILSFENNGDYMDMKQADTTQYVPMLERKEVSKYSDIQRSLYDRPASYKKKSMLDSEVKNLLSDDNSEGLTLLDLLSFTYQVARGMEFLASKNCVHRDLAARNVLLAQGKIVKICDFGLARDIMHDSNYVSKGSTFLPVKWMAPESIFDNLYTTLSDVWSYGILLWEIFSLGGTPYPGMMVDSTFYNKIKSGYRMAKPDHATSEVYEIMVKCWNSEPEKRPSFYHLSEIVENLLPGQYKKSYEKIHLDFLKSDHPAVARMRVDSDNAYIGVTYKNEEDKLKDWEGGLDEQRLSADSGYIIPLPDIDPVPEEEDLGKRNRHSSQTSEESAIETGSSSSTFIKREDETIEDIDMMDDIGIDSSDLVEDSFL

[3] = molecular target: Platelet-derived growth factor receptor alpha (Homo sapiens) (UniProt P16234); conditions: at 1 µM
[4] = system: Platelet-derived growth factor receptor alpha (Homo sapiens), P16234 [D842V]; conditions: at 0.1 µM
Platelet-derived growth factor receptor alpha (Homo sapiens), P16234 [D842V], sequence (P16234 whole entry D842V): as the sequence (P16234 whole entry) above, with D842V counted along it

[5] = system: Platelet-derived growth factor receptor alpha (Homo sapiens), P16234 [D842V]; conditions: at 1 µM
[6] = system: Platelet-derived growth factor receptor alpha (Homo sapiens), P16234 [T674I]; conditions: at 0.1 µM
Platelet-derived growth factor receptor alpha (Homo sapiens), P16234 [T674I], sequence (P16234 whole entry T674I): as the sequence (P16234 whole entry) above, with T674I counted along it

[7] = system: Platelet-derived growth factor receptor alpha (Homo sapiens), P16234 [T674I]; conditions: at 1 µM
[8] = system: Platelet-derived growth factor receptor alpha (Homo sapiens), P16234 [V561D]; conditions: at 0.1 µM
Platelet-derived growth factor receptor alpha (Homo sapiens), P16234 [V561D], sequence (P16234 whole entry V561D): as the sequence (P16234 whole entry) above, with V561D counted along it

[9] = system: Platelet-derived growth factor receptor alpha (Homo sapiens), P16234 [V561D]; conditions: at 1 µM
[10] = molecular target: Platelet-derived growth factor receptor beta (Homo sapiens) (UniProt P09619); conditions: at 0.1 µM;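 also: reported value is the mean percent inhibition of the kinase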
Platelet-derived growth factor receptor beta (Homo sapiens), sequence (P09619 whole entry): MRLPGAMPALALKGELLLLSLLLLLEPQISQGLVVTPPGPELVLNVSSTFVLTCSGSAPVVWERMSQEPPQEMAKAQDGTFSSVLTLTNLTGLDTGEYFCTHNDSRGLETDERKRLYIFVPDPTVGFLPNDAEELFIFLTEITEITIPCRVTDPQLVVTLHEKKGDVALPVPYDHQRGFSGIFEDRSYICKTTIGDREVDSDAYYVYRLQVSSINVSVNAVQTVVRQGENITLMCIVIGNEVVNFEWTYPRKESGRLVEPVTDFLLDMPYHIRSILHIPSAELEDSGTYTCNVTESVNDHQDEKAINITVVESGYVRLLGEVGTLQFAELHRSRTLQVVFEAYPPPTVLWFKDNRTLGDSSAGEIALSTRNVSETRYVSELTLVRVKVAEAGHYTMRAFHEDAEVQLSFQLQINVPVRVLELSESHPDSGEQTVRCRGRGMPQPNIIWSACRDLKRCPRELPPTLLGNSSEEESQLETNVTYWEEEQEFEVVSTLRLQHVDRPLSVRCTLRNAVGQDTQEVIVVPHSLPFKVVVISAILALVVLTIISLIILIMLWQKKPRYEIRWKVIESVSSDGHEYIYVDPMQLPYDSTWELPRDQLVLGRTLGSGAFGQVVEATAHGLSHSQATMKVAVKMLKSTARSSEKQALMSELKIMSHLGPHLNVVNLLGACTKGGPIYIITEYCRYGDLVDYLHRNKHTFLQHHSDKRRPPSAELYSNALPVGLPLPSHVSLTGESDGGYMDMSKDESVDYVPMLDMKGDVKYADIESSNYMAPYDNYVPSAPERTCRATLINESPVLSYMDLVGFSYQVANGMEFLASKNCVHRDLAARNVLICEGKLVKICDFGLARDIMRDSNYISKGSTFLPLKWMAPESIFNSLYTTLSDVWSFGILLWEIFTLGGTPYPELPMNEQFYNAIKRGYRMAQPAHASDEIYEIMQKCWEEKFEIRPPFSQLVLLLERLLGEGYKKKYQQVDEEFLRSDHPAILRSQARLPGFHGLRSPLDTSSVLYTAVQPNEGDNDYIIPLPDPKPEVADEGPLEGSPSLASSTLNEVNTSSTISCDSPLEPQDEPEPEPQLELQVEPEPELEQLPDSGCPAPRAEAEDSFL

Row | Structure (SMILES) | inhibition [1] [%] | inhibition [2] [%] | inhibition [3] [%] | inhibition [4] [%] | inhibition [5] [%] | inhibition [6] [%] | inhibition [7] [%] | inhibition [8] [%] | inhibition [9] [%] | inhibition [10] [%]
1 | COc1ccc(-c2ccncc2)cc1C(N)=O | 8.58 | 10.2 | 15.4 | 1.62 | 4.35 | 5.26 | 8.98 | 3.41 | 6.77 | 5.16
2 | COc1cc2ncn(-c3cc(O[C@H](C)c4ccccc4Cl)c(C(N)=O)s3)c2cc1OC | 78.2 | 73.2 | 100 | 42.1 | 88.2 | 56.5 | 97.2 | 50.5 | 87.3 | 59.7
3 | O=C(Nc1n[nH]c2nc(-c3ccco3)c(Br)cc12)C1CC1 | 6.32 | 4.56 | 12.9 | 0.77 | 4.15 | 5.19 | 6.07 | 0.75 | 4.4 | 3.97
4 | COc1ccc(-c2coc3ncnc(N)c23)cc1 | 9.1 | 8.72 | 16.2 | 3.41 | 6.25 | 5.4 | 5.37 | 6.46 | 28 | 3.23
5 | CS(=O)(=O)CCNCc1nc(-c2ccc3ncnc(Nc4ccc(F)c(Cl)c4)c3c2)cs1 | 2.48 | 11.7 | 25.9 | 1.4 | 10.4 | 10.8 | 8.67 | 2.8 | 9.09 | 3.34
6 | NCc1ccc(-c2nc(-c3ccc(Cl)c(O)c3)c(-c3ccncc3)[nH]2)cc1 | 2.08 | 6.86 | 25.6 | 6.11 | 31 | 2.74 | 2.2 | 5.6 | 25.9 | 7.07
7 | CCn1c(-c2nonc2N)nc2cnc(Oc3cccc(NC(=O)c4ccc(OCCN5CCOCC5)cc4)c3)cc21 | -1.35 | 5.93 | 9.57 | 1.95 | 4.64 | 4.39 | 9.13 | 3.13 | 3.7 | 2.12
8 | O=C1NC(=O)C(N2CCc3ccccc32)=C1c1ccc(Cl)cc1 | 3.86 | 13.4 | 15.4 | 3.39 | 6.57 | 10.4 | 7.21 | 3.93 | 6.68 | 
9 | N#Cc1c(NC(=O)c2cccc3ccccc23)sc2c1CCCC2 | 4.97 | 6.56 | 12.2 | 4.04 | 4.85 | 4.77 | 9.67 | 3.45 | 6.79 | 3.17
10 | CNC(=O)c1cncc(/C=C/c2c(Cl)cccc2Cl)c1 | 6.78 | 8.07 | 21.1 | 0.55 | 4.33 | 1.59 | 5.24 | 14.1 | 43 | 5.46
11 | CC1=C(C(=O)Nc2ccc3[nH]ncc3c2)C(c2ccc3ccccc3c2)CC(=O)N1 (centres undefined) | 5.45 | 8.08 | 14.6 | 2.86 | 5.83 | 3.54 | 5.01 | 5.52 | 7.45 | 2.15
12 | Cn1cc(C=C2C(=O)Nc3cccnc32)c2ccccc21 | 12.8 | 19.5 | 65.3 | 9.02 | 47.1 | 5.86 | 20.2 | 12.4 | 58.7 | 12.5
13 | COc1cc2c(cc1Nc1nc(N3CCc4ccccc43)c3cc[nH]c3n1)N(C(=O)CN(C)C)CC2 | 4.18 | 4.13 | 3.64 | 0.92 | -1.2 | 1.67 | 0.13 | -0.57 | 2.32 | 1.46
14 | Nc1ncnc2occ(-c3ccc(NC(=O)Nc4cccc(C(F)(F)F)c4)cc3)c12 | 90.2 | 88.2 | 93.1 | 26.5 | 76.4 | 79.5 | 85 | 95.3 | 99 | 69.4
15 | COc1cc(C=NNc2ncnc3c2cnn3-c2ccccc2)ccc1O | 43.8 | 28.2 | 78.2 | 24.6 | 79.5 | 13.7 | 39.1 | 15.1 | 68.9 | 18.1
16 | CC1=C(C(=O)Nc2ccc3[nH]ncc3c2)C(c2ccc(Cl)c(Cl)c2)CC(=O)N1 (centres undefined) | 4.26 | 6.81 | 8.15 | 0.72 | 1.68 | 2.47 | 1.49 | 0.48 | 2.1 | 1.34
17 | Cc1cccc(-c2n[nH]cc2-c2ccc3ncccc3n2)n1 | 2.87 | 10.7 | 55.3 | 18.8 | 68.7 | 1.71 | 0.07 | 12.3 | 53 | 2.42
